# Source: PubChem BioAssay (NCI)
# This is part of a sample that, as a whole, favours compounds with a hit. Of some 83,000 tested, about 20% had one in any assay.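 Method: cells in 96-well plates; compound added at one concentration; 48 h incubation; percent growth measured; values under 10 scored active.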 Calls of active or inactive are those of the source.
# System: MDA-MB-468 breast
# Experiment: NCI-60 one-dose screen, 48 h (100 = growth as untreated, 0 = no growth, -100 = all killed)
# Details: 10 µM unless noted
row,Compound,growth
1,COc1ccc(C/C(C)=C(\c2ccc(OCCN3CCOCC3)cc2)c2ccc(OC(=O)Cc3ccccc3)cc2)cc1,-33.4% (active)
2,O=C(CC1(O)C(=O)N(Cc2ccccc2)c2ccc(F)cc21)c1ccc(C(=O)NCC2CCC3(CC2)OOC2(CCCCC2)OO3)cc1 (stereo unspecified),-41.8% (active)
3,CC(=O)O[C@H]1CC[C@@]2(C)C(=CC[C@H]3[C@@H]4C[C@@H](N5CC5)[C@H](C(C)=O)[C@@]4(C)CC[C@@H]32)C1,79% (inactive)
4,O=C(CCl)c1ccc([N+](=O)[O-])o1,-49.5% (active)
5,CC(C)c1cc([N+](=O)[O-])cc([N+](=O)[O-])c1O,96.7% (inactive)
6,O[C@H](CN1CC1)[C@@H](O)CN1CC1,9.35% (active)
